In ChEMBL document CHEMBL1961873, “Compounds: GSK PKIS; Assays: Nanosyn kinase panel” (2012):

How the values were obtained:
[1] = target: Dual specificity protein kinase CLK3 (Homo sapiens) (UniProt P49761); details: at 1 µM;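 also: each value is the mean inhibition of CLK3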
[2] = target: Dual specificity tyrosine-phosphorylation-regulated kinase 1A (Homo sapiens) (UniProt Q13627); details: at 0.1 µM
[3] = target: Dual specificity tyrosine-phosphorylation-regulated kinase 1A (Homo sapiens) (UniProt Q13627); details: at 1 µM
[4] = target: Dual specificity tyrosine-phosphorylation-regulated kinase 1B (Homo sapiens) (UniProt Q9Y463); details: at 0.1 µM
[5] = target: Dual specificity tyrosine-phosphorylation-regulated kinase 1B (Homo sapiens) (UniProt Q9Y463); details: at 1 µM
[6] = target: T1, Dual specificity tyrosine-phosphorylation-regulated kinase 2 (Homo sapiens) (UniProt Q92630); details: at 0.1 µM
T1 sequence (whole entry): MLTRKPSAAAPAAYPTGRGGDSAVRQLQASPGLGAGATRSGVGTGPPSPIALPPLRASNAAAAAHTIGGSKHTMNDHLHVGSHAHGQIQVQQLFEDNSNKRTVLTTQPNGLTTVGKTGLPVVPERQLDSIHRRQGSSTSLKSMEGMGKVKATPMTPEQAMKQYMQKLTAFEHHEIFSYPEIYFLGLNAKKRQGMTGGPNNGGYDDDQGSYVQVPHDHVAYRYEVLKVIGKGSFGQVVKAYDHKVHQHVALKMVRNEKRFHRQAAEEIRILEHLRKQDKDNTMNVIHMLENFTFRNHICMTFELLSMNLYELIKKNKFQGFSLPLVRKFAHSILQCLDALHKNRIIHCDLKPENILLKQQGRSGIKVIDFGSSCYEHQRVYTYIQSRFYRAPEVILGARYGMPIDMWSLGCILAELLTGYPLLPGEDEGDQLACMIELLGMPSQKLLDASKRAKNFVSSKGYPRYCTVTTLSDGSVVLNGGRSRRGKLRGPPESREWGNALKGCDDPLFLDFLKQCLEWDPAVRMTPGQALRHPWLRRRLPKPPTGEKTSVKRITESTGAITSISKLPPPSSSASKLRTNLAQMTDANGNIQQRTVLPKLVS

[7] = target: T1, Dual specificity tyrosine-phosphorylation-regulated kinase 2 (Homo sapiens); details: at 1 µM
[8] = target: Glycogen synthase kinase-3 alpha (Homo sapiens) (UniProt P49840); details: at 0.1 µM
[9] = target: Glycogen synthase kinase-3 alpha (Homo sapiens) (UniProt P49840); details: at 1 µM
[10] = target: Glycogen synthase kinase-3 beta (Homo sapiens) (UniProt P49841); details: at 0.1 µM
[11] = target: Glycogen synthase kinase-3 beta (Homo sapiens) (UniProt P49841); details: at 1 µM
[12] = target: Homeodomain-interacting protein kinase 1 (Homo sapiens) (UniProt Q86Z02); details: at 0.1 µM
[13] = target: Homeodomain-interacting protein kinase 1 (Homo sapiens) (UniProt Q86Z02); details: at 1 µM
[14] = target: T2, Homeodomain-interacting protein kinase 4 (Homo sapiens) (UniProt Q8NE63); details: at 0.1 µM
T2 sequence (whole entry): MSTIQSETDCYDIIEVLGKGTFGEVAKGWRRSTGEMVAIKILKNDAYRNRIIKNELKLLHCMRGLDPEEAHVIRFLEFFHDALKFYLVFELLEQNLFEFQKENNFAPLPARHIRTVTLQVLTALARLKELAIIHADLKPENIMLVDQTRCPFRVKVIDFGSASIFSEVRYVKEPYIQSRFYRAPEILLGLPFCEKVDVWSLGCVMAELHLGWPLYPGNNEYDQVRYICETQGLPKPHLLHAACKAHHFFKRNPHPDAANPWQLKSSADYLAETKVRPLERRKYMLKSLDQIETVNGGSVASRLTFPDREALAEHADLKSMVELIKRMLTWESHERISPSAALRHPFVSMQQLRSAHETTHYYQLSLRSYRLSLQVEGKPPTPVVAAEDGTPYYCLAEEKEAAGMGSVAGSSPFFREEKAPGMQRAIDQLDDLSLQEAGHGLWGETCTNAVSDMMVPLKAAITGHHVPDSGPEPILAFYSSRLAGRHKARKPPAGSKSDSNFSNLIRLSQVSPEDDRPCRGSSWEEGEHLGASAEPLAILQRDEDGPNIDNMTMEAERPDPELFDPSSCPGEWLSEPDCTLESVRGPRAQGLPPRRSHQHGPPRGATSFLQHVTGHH

[15] = target: T2, Homeodomain-interacting protein kinase 4 (Homo sapiens); details: at 1 µM
[16] = target: Mitogen-activated protein kinase 9 (Homo sapiens) (UniProt P45984); details: at 0.1 µM
[17] = target: Mitogen-activated protein kinase 9 (Homo sapiens) (UniProt P45984); details: at 1 µM
[18] = target: Mitogen-activated protein kinase 1 (Homo sapiens) (UniProt P28482); details: at 0.1 µM
[19] = target: Mitogen-activated protein kinase 1 (Homo sapiens) (UniProt P28482); details: at 1 µM
[20] = target: Mitogen-activated protein kinase 3 (Homo sapiens) (UniProt P27361); details: at 0.1 µM;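 also: each value is a mean inhibition figure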
Sequence of Mitogen-activated protein kinase 3 (Homo sapiens) (P27361 whole entry): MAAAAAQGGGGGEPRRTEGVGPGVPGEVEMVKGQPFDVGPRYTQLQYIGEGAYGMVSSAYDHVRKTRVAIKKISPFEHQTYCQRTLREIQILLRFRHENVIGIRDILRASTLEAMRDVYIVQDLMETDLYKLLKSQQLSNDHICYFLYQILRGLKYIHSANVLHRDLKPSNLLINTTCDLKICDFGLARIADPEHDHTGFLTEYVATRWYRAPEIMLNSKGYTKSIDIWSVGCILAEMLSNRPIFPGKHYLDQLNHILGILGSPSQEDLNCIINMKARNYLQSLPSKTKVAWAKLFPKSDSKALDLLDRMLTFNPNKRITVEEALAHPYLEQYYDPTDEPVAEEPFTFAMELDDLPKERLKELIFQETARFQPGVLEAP

Sequence of Glycogen synthase kinase-3 alpha (Homo sapiens) (P49840 2-483 limits assumed): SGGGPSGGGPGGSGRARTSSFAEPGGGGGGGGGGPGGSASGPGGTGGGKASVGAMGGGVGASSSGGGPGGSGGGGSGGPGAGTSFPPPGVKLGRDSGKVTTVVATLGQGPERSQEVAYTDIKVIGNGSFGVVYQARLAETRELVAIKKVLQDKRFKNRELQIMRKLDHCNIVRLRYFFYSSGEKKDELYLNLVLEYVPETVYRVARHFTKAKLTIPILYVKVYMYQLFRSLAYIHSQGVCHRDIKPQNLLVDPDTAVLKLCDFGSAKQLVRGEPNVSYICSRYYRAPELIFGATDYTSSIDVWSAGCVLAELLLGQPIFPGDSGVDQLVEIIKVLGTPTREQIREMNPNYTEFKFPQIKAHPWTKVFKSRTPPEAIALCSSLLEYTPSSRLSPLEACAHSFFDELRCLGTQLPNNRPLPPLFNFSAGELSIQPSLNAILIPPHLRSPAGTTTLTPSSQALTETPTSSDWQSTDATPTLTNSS
Sequence of Dual specificity protein kinase CLK3 (Homo sapiens) (P49761 whole entry, looked up): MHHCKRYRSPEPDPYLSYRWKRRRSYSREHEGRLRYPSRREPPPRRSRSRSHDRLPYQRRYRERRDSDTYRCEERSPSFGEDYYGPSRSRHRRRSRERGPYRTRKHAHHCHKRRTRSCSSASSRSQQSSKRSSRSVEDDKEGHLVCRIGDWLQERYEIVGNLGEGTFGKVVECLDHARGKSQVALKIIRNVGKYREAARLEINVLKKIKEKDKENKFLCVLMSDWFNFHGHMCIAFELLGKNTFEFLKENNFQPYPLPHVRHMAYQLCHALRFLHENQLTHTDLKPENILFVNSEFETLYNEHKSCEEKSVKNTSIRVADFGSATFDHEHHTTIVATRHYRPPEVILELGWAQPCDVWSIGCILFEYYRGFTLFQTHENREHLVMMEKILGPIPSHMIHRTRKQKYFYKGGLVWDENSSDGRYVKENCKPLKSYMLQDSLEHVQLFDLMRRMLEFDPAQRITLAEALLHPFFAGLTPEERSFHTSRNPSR
Sequence of Dual specificity tyrosine-phosphorylation-regulated kinase 1B (Homo sapiens) (Q9Y463 whole entry, looked up): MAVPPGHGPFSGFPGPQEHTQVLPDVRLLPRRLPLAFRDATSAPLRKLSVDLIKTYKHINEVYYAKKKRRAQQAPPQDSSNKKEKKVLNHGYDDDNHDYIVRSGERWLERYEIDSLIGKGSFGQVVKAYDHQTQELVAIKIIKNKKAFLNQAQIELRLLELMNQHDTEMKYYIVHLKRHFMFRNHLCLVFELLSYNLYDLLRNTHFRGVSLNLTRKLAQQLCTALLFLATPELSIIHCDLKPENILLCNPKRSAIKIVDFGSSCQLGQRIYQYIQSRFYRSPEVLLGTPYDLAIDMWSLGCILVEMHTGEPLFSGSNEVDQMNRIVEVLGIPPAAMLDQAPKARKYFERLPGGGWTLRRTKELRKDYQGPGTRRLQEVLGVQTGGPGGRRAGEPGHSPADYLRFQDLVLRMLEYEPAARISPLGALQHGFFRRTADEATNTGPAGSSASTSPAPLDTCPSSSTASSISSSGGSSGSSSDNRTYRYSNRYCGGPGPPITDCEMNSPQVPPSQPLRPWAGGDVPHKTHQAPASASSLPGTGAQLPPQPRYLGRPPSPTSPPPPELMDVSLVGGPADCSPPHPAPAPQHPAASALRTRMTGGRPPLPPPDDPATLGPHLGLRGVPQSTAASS
Sequence of Mitogen-activated protein kinase 1 (Homo sapiens) (P28482 whole entry): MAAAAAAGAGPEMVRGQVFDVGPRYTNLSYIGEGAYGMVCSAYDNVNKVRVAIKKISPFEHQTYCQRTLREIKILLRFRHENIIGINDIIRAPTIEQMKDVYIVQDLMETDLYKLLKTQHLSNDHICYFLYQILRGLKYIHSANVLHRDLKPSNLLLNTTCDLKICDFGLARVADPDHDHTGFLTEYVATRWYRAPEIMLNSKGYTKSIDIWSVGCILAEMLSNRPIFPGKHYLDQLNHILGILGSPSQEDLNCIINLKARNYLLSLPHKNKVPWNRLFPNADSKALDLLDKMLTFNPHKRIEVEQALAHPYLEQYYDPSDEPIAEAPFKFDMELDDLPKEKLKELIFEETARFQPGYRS
Sequence of Mitogen-activated protein kinase 9 (Homo sapiens) (P45984 whole entry, looked up): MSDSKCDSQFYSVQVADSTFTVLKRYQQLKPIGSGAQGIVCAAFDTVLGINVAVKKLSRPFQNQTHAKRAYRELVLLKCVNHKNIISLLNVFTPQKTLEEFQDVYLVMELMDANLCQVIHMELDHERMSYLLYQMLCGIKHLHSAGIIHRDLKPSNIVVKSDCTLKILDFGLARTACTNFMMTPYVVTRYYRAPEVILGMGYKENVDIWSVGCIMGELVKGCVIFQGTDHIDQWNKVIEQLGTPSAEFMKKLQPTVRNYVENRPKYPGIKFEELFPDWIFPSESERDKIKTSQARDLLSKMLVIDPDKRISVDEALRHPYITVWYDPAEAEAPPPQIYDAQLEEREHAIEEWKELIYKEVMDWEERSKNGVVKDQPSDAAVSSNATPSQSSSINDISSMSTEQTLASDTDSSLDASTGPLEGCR
Sequence of Homeodomain-interacting protein kinase 1 (Homo sapiens) (Q86Z02 whole entry, looked up): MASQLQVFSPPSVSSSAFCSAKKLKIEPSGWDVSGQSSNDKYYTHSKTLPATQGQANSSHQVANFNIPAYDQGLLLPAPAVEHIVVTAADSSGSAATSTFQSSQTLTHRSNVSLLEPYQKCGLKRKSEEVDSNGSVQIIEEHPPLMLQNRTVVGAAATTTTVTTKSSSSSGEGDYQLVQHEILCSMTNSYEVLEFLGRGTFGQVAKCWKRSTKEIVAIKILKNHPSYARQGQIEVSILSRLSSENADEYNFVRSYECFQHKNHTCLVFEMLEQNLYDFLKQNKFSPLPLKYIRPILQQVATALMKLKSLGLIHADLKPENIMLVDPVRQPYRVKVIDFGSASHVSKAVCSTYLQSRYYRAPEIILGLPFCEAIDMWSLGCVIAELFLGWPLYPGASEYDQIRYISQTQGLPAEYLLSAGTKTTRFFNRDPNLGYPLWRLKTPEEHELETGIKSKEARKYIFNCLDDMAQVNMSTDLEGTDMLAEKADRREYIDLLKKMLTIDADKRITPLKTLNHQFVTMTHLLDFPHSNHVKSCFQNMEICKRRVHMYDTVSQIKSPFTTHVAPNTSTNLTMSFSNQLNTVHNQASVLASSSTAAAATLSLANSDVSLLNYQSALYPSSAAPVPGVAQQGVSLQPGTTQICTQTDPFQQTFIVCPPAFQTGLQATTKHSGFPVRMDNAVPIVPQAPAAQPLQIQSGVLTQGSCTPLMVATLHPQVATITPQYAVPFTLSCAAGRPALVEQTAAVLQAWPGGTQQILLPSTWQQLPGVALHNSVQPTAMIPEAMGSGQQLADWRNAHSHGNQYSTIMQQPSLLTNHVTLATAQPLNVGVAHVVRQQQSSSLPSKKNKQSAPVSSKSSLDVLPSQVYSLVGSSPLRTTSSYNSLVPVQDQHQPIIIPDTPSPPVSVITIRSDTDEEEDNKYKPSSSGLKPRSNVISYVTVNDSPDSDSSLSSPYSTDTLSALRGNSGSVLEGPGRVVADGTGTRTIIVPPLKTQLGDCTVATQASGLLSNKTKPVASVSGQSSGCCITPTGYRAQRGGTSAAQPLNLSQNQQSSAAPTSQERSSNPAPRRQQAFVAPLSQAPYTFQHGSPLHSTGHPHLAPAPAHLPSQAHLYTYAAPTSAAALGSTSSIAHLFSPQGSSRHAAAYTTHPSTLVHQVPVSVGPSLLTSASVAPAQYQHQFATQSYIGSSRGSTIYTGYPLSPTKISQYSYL
Sequence of Glycogen synthase kinase-3 beta (Homo sapiens) (P49841 whole entry, looked up): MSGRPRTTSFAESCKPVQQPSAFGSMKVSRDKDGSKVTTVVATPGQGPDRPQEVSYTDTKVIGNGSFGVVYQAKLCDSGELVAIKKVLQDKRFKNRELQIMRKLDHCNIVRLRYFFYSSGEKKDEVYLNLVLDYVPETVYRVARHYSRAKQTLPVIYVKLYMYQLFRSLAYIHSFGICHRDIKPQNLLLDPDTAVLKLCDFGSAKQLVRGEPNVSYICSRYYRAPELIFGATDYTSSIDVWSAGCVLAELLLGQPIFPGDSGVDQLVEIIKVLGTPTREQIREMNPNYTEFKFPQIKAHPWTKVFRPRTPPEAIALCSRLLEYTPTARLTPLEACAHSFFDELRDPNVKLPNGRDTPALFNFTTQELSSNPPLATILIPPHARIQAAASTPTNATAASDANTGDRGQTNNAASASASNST

Structure (SMILES) | inhibition [1] [%] | inhibition [2] [%] | inhibition [3] [%] | inhibition [4] [%] | inhibition [5] [%] | inhibition [6] [%] | inhibition [7] [%] | inhibition [8] [%] | inhibition [9] [%] | inhibition [10] [%] | inhibition [11] [%] | inhibition [12] [%] | inhibition [13] [%] | inhibition [14] [%] | inhibition [15] [%] | inhibition [16] [%] | inhibition [17] [%] | inhibition [18] [%] | inhibition [19] [%] | inhibition [20] [%]
COc1cccc(-n2nc(C)c3c(N/N=C(\C)c4ccncc4)ncnc32)c1 | -2.35 | 1.02 | 11 | 1.32 | 8.31 | 0.5 | 4.22 | 4.39 | 11.6 | 3.08 | 9.41 | -1.66 | 2.66 | -1.56 | 2.79 | 1.92 | 2.01 | 2.86 | 1.42 | -1.05
Cc1ccc(C(=O)NC2CC2)cc1-c1ccc2[nH]ncc2c1 | 0.04 | -1.4 | 2.6 | 1.19 | 3.29 | -3.32 | -3.69 | -1.07 | 1.83 | -0.96 | 1.14 | -4.85 | 0.04 | 0.67 | 5.11 | -0.5 | -1.51 | -3.82 | -5.22 | -2.68
COC(=O)c1cncc(/C=C/c2c(C)cc(O)cc2C)c1 | 3.16 | 2.81 | 7.4 | 0.83 | 4.47 | 3.09 | 4 | 7.07 | 14.3 | 6.58 | 12.9 | 5.96 | 7.63 | 2.51 | 6.29 | -0.35 | 2.18 | 4.28 | 4.13 | 3.96
CCS(=O)(=O)c1ccc(OC)c(Nc2ncc(-c3cccc(OC)c3)o2)c1 | 13.2 | 8.22 | 41.4 | 6.86 | 37.7 | 3.86 | 18.4 | 1.96 | 9.4 | 2.23 | 11.2 | 7.9 | 48.3 | 19.5 | 65.7 | 3.19 | 6.62 | 1.59 | 1.18 | -0.18
O=C1Nc2ccccc2/C1=C/Nc1ccc2[nH]c(=O)[nH]c2c1 | 4.44 | 6.01 | 23.3 | 2.68 | 16.1 | 4.31 | 11.1 | 3.7 | 14.4 | 2.99 | 12 | 1.38 | 6.25 | 2.76 | 5.62 | 4.66 | 12.5 | 5.93 | 5.63 | 5.69
NS(=O)(=O)c1ccc(Nc2cc(-c3cccc(O)c3)n[nH]2)cc1 | 2.62 | 3.45 | 7.37 | 0.5 | 2.4 | 3.82 | 4.65 | 2.99 | 6.38 | 2.02 | 5.21 | -1.93 | 2.36 | 0.59 | 3.33 | 5.37 | 6.35 | 5.89 | 4.96 | 4.41
NS(=O)(=O)c1ccc(N/N=C2\C(=O)Nc3ccc(Cl)cc32)cc1 | 1.92 | 1.08 | 6.73 | 0.19 | 3.96 | 2.3 | 3.44 | 17.3 | 61.2 | 13.5 | 54.1 | 2.46 | 10.2 | 2.99 | 7.64 | 3.27 | 4.35 | 6.29 | 4.79 | 4.87
CCn1c(-c2nonc2N)nc2ccc(F)cc21 | 1.23 | 5.13 | 10.8 | -0.23 | 1.12 | 4.17 | 4.15 | 3.78 | 4.96 | 3 | 3.37 | 2.6 | 2.13 | 2.47 | 3.5 | 5.8 | 7.99 | 6.8 | 8.85 | 6.33
FC(F)(F)c1ccc(-c2nn3ncccc3c2-c2ccnc(Nc3ccc4c(c3)OCCO4)n2)cc1 | 5.27 | 5.25 | 6.32 | 4.87 | 5.88 | -0.81 | 0.53 | 6.66 | 6.68 | 7.6 | 9.99 | 9.14 | 7.72 | 9.55 | 11.2 | 3 | 32.6 | 1.76 | -1.13 | 3.25
COc1cc2ncnc(Nc3ccc(C)c(O)c3)c2cc1OC | 2.38 | 5.24 | 7.48 | 0.95 | 4.18 | 2.96 | 4.5 | 4.81 | 8.57 | 4.62 | 11.2 | 2.85 | 2.79 | 3.31 | 9.35 | 4.57 | 5.02 | 5.5 | 7.98 | 4.96
Cc1cc(-c2ccccn2)cc(C)c1/C=C/c1cncc(-c2nn[nH]n2)c1 | 0.95 | 2.5 | 1.98 | 2.58 | 4.24 | 3.69 | 4.85 | 5.73 | 12.5 | 5.72 | 13.7 | 1.03 | 5.14 | 1.94 | 7.19 | 5.13 | 9.24 | 4.92 | 7.24 | 5.71
Nc1nccc(-c2c(-c3ccc(F)cc3)ncn2CCCN2CCOCC2)n1 | 1.24 | 2.64 | 3.19 | 0.74 | 0.15 | 3.1 | 4.1 | 1.73 | 4.53 | 0.93 | 4.68 | 0.97 | -1.48 | 0.18 | -0.66 | 4.45 | 15.8 | 6.64 | 4.64 | 3.65
COc1cc(Nc2nccc(-c3cnn4ncccc34)n2)cc(OC)c1 | 77.3 | 85 | 91.2 | 87.4 | 92.4 | 5.46 | 30.2 | 49.7 | 86.8 | 60.2 | 89.9 | 86.8 | 93.7 | 30.6 | 76.3 | 10.4 | 48.1 | 2.31 | 19.7 | 2.46
